Assay results taken from PubChem BioAssay (Tox21).
Results filed as inconclusive are left out. The source made the active and inactive calls. Unless noted, the call rests on the fitted dose curve.

Legend:
[1] = Nuclear factor erythroid 2-related factor 2/antioxidant responsive element (Nrf2/ARE) small molecule agonists: qHTS cell viability counter screen in human keratinocytes (AID 1919968; active means well fitted curve in the direction sought with a large enough effect in the repeat runs; an effect the other way counts as inactive or inconclusive; further: nearly all actives have a fitted effect of over 55% in size)
In short: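 Seed 1,500 KeratinoSens cells per well, then incubate 5 h at 37 C/5% CO2. Add compounds in DMSO and incubate 23 h. Add CellTiter-Fluor, wait 1 h and read fluorescence.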

[2] = Nuclear factor erythroid 2-related factor 2/antioxidant responsive element (Nrf2/ARE) small molecule agonists: luciferase reporter gene qHTS assay in human keratinocytes (AID 1919969); further: nearly all actives have a fitted effect of over 35% in size
[3] = molecular target: Gonadotropin-releasing hormone receptor (Homo sapiens) (UniProt P30968); assay: Human gonadotropin-releasing hormone receptor (GnRHR) small molecule agonists, calcium flux assay in GnRHR-HEK293 cells (AID 1920063); further: nearly all actives have a fitted effect of over 35% in size
Chain of Gonadotropin-releasing hormone receptor (Homo sapiens) (P30968 whole entry, looked up): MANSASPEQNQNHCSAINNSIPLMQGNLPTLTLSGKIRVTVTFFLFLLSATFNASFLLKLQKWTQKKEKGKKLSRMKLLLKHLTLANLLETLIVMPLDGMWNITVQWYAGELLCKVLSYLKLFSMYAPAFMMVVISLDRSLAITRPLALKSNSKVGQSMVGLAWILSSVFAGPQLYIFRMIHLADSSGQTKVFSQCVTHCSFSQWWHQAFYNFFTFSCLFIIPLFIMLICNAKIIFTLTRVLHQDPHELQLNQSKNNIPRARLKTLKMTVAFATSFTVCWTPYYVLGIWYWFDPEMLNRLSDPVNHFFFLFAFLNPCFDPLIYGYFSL
In short: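 Cells: HEK293 stably expressing human GnRHR. Steps: overnight (18 h) culture, 1 h calcium dye loading at 37 C, compound addition, kinetic fluorescence read at 480/540 nm. Each compound tested at 15 concentrations in triplicate.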

[4] = molecular target: KiSS-1 receptor (Homo sapiens) (UniProt Q969F8); assay: Human kisspeptin (KISS1R) small molecule agonists, calcium flux assay in KISS1R-HEK293 cells (AID 1920064; active means well fitted curve in the direction sought with a large enough effect in the repeat runs; an effect the other way counts as inactive or inconclusive)
Chain of KiSS-1 receptor (Homo sapiens) (Q969F8 whole entry, looked up): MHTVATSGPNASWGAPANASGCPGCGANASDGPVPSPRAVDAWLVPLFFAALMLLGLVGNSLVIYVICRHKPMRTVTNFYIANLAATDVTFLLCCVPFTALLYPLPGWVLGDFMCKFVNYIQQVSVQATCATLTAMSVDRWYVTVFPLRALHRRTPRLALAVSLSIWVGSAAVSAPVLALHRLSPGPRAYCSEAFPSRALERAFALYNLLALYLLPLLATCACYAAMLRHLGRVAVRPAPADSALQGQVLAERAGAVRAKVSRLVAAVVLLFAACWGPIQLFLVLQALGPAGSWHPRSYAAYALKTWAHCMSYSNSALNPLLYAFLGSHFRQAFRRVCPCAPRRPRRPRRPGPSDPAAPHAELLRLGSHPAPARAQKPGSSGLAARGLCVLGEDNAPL
In short: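 Cells plated and incubated 18 h; dye added, 1 h at 37 C; compounds in DMSO pinned in; signal read at 480/540 nm every second for 3 min. Each compound tested at 15 concentrations in triplicate.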

[5] = p53 small molecule agonists, cell-based qHTS assay with human liver microsomes (AID 1963577)
In short: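 Compounds act here after metabolic activation: human liver microsomes and NADPH, both at 0.5 mg/mL final, were co-added to p53RE-bla cells. Incubation ran 16 h at 37 C, followed by LiveBLAzer detection.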

[6] = p53 small molecule agonists, cell-based qHTS assay with rat liver microsomes (AID 1963578)
In short: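 Read-out is beta-lactamase reporter fluorescence (LiveBLAzer, 2 h, room temperature, dark) in p53RE-bla cells treated 16 h at 37 C with compound, rat liver microsomes and NADPH, both 0.5 mg/mL final.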

[7] = p53 small molecule agonists, cell-based qHTS assay with human liver microsomes: qHTS cell viability counter screen (AID 1963579); further: nearly all actives have a fitted effect of over 45% in size
In short: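 Cells carrying the p53 response-element beta-lactamase reporter are treated for 16 h at 37 C with test compounds in the presence of human liver microsomes and NADPH (both 0.5 mg/mL final); ATP-based CellTiter-Glo luminescence then reports viability.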

[8] = p53 small molecule agonists, cell-based qHTS assay with rat liver microsomes: qHTS cell viability counter screen (AID 1963580); further: nearly all actives have a fitted effect of over 45% in size
In short: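 p53RE-bla HCT-116 cells (4,000/well) rested 5 h at 37 C, then given Tox21 compounds in DMSO with rat liver microsomes (0.5 mg/mL final) plus NADPH (0.5 mg/mL final) for 16 h at 37 C. Viability read by CellTiter-Glo luminescence after 30 min at room temperature.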

[9] = p53 small molecule agonists, cell-based qHTS assay: qHTS cell viability counter screen (AID 1963581); further: nearly all actives have a fitted effect of over 45% in size
In short: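 Cells: HCT-116 with p53 response element-driven beta-lactamase. Treatment: 16 h, 37 C, compounds in DMSO. Read: CellTiter-Glo luminescence after 30 min RT.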

[10] = p53 small molecule agonists, cell-based qHTS assay (AID 1963582; active means well fitted activation curve with a large enough effect in the signal ratio in the repeat runs, not every such curve was filed as active; the % refers to the signal ratio)
In short: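 Quantitative HTS in p53RE-bla cells: after a 5 h settling period, compounds delivered in DMSO were left on cells for 16 h at 37 C, and reporter induction was measured as fluorescence following 2 h substrate loading.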

[11] = molecular target: 5-hydroxytryptamine receptor 2A (Homo sapiens) (UniProt P28223); assay: 5-hydroxytryptamine receptor 2A (HTR2A) small molecule antagonists, cell-based qHTS assay (AID 1963586); further: nearly all actives have a fitted effect of over 45% in size; further: potency means the concentration at half of the fitted maximal effect
Chain of 5-hydroxytryptamine receptor 2A (Homo sapiens) (P28223 whole entry, looked up): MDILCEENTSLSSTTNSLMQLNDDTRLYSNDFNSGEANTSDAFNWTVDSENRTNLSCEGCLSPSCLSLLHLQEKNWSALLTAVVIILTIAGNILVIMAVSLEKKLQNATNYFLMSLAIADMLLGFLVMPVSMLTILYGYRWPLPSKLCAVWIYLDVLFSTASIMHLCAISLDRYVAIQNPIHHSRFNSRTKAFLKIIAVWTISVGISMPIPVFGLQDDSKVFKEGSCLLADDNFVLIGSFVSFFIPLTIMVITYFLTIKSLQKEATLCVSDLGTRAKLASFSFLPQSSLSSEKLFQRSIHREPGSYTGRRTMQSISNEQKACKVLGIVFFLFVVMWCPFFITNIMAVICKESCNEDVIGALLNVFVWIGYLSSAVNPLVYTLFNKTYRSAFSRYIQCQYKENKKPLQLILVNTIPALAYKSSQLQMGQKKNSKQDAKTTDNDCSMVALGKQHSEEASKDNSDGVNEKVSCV
In short: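 Antagonist-mode intracellular calcium assay: DOI (4 nM) added after 5 min compound pre-incubation at room temperature to dye-loaded HTR2A-CHO cells. Fluorescence followed for 3 min, sampled every second.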

[12] = molecular target: Muscarinic acetylcholine receptor M1 (Homo sapiens) (UniProt P11229); assay: Cholinergic receptor muscarinic 1 (CHRM1) small molecule antagonists, cell-based qHTS assay (AID 1963588); further: nearly all actives have a fitted effect of over 40% in size
Chain of Muscarinic acetylcholine receptor M1 (Homo sapiens) (P11229 whole entry, looked up): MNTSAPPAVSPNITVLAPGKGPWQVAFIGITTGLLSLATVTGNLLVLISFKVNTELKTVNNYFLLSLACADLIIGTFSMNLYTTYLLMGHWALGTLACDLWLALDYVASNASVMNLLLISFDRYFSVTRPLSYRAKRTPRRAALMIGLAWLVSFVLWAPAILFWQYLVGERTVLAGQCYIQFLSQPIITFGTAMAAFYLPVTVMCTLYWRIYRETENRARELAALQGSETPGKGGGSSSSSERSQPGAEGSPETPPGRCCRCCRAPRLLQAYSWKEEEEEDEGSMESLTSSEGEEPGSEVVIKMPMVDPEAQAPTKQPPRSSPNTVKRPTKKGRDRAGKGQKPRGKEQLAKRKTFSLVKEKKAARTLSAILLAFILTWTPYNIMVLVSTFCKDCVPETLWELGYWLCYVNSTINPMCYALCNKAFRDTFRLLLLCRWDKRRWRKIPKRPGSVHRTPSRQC
In short: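 CHRM1-CHO calcium-flux assay, antagonist mode. Cells were seeded 18 h, dye-loaded 1 h at 37 C and given compound for 5 min at RT, then acetylcholine was added at 50nM. FDSS fluorescence was read 3 min; 15 concentrations, three runs.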

[13] = molecular target: Muscarinic acetylcholine receptor M1 (Homo sapiens) (UniProt P11229); assay: Cholinergic receptor muscarinic 1 (CHRM1) small molecule agonists, cell-based qHTS assay (AID 1963589); further: nearly all actives have a fitted effect of over 35% in size
In short: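 Agonist-mode qHTS in CHO cells stably carrying human muscarinic M1. Intracellular calcium is tracked by fluorescence every second after compound transfer; each compound runs at 15 concentrations in three independent runs.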

[14] = cAMP Responsive Elements (CRE) small molecule agonists, cell-based qHTS assay (AID 1963590)
In short: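 Agonist mode qHTS in CRE-bla HEK 293T cells: compounds dosed from DMSO for 3 h at 37 C/5% CO2, followed by LiveBLAzer B/G FRET substrate for 2 h at room temperature.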

[15] = cAMP Responsive Elements (CRE) small molecule antagonists, cell-based qHTS assay (AID 1963591; active means well fitted inhibition curve with a large enough effect in the signal ratio in the repeat runs, not every such curve was filed as active; the % refers to the signal ratio)
In short: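 Antagonist mode: test compounds are co-incubated with the adenylyl cyclase activator NKH477 (0.25 uM final) on CRE-bla HEK293T cells for 3 h at 37 °C, followed by LiveBLAzer substrate loading.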

[16] = molecular target: Beta-2 adrenergic receptor (Homo sapiens) (UniProt P07550); assay: Adrenergic beta2 receptor (ADRB2) small molecule antagonists, cell-based qHTS assay (AID 1963592); further: nearly all actives have a fitted effect of over 50% in size; further: potency means the concentration at half of the fitted maximal effect; on activity change, negative = inhibition: series mostly up to about 92 µM
Chain of Beta-2 adrenergic receptor (Homo sapiens) (P07550 whole entry, looked up): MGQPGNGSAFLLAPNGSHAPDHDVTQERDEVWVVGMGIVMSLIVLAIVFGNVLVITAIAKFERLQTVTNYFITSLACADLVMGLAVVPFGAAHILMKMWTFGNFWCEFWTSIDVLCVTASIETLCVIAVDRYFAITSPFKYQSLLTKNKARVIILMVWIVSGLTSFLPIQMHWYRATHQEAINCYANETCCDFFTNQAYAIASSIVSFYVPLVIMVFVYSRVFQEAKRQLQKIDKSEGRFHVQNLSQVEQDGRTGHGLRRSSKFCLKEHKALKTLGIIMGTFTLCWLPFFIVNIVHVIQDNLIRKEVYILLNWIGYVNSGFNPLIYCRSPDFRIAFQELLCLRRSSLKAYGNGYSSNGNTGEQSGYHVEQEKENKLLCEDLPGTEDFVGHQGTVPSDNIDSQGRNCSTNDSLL
In short: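 Cells (CHO, stable ADRB2 overexpression) incubated 18-20hr at 37C; compounds added from DMSO; agonist mix (1nM isoproterenol, 100uM IBMX, 25uM Ro-20-1724) added; 0.5hr RT; d2-cAMP and anti-cAMP-cryptate added; 1hr RT; 665/615 nm read.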

[17] = molecular target: D(2) dopamine receptor (Homo sapiens) (UniProt P14416); assay: Dopamine D2 receptor (DRD2) small molecule agonists, cell-based qHTS assay (AID 1963594); further: nearly all actives have a fitted effect of over 35% in size
Chain of D(2) dopamine receptor (Homo sapiens) (P14416 whole entry, looked up): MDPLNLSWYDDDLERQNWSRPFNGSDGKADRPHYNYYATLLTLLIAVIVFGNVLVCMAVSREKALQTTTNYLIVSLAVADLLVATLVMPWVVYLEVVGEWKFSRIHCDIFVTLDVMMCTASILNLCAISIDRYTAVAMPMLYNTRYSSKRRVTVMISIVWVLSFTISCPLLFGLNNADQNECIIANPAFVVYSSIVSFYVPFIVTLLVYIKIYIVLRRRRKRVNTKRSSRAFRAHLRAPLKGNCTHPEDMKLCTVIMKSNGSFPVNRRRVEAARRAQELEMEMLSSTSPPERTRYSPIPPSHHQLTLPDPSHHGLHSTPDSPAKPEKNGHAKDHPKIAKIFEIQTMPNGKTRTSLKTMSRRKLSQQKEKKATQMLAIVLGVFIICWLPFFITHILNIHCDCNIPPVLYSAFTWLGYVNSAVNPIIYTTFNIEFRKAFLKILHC
In short: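 HEK293 cells stably expressing DRD2 were cultured 24 h at 37 C, then given Ro20-1724 (0.1 mM final) and compounds for 10 min at room temperature. NKH477 (200nM) was then added for 30 min. cAMP was read by HTRF.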

[18] = molecular target: D(2) dopamine receptor (Homo sapiens) (UniProt P14416); assay: Dopamine D2 receptor (DRD2) small molecule antagonists, cell-based qHTS assay (AID 1963595; active means well fitted inhibition curve with a large enough effect in the signal ratio in the repeat runs, with a control signal flat; the % refers to the signal ratio)
In short: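 HEK293 cells stably expressing DRD2 were preincubated with 0.1 mM Ro20-1724, then with compound for 10 min at room temperature. Cells were stimulated with 200 nM NKH477 plus 12 nM quinpirole for 30 min, and cAMP was read by HTRF.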

[19] = molecular target: 5-hydroxytryptamine receptor 2A (Homo sapiens) (UniProt P28223); assay: 5-hydroxytryptamine receptor 2A (HTR2A) small molecule agonists, cell-based qHTS assay (AID 1963587); further: nearly all actives have a fitted effect of over 30% in size
In short: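 HTR2A-CHO cells, plated 18 h at 37 C/5% CO2, dye-loaded 1 h at 37 C; compounds in DMSO added by pin tool (agonist mode). Intracellular calcium flux read as kinetic fluorescence on FDSS over 2 min at 1 s intervals.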

[20] = molecular target: Beta-2 adrenergic receptor (Homo sapiens) (UniProt P07550); assay: Adrenergic beta2 receptor (ADRB2) small molecule agonists, cell-based qHTS assay (AID 1963593);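 further: CHO cells stably overexpressing human ADRB2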
In short: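 CHO cells stably over-expressing ADRB2 were plated overnight at 37C, then dosed with compounds plus a stimulation mix containing 100uM IBMX and 25uM Ro-20-1724 for 0.5hr at room temperature. cAMP was measured by HTRF competition, 1hr.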
On the % scale 0 is the no-effect control and ±100 the full control effect.

CC(O)CN(CCCN(C)C)CCCN(C)C (stereo not given)
inactive: Potency [1] | Potency [2] | Potency [3] | outcome [4] | Potency [5] | Potency [6] | Potency [7] | Potency [8] | Potency [9] | Potency [10] | Potency [11] | Potency [12] | Potency [13] | Potency [14] | Potency [15] | Potency [16] | Potency [17] | Potency [18]

CCCCCCCCCCCCCCCC/C=C/C1CC(=O)OC1=O (stereo not given)
inactive: Potency [1] | Potency [2] | Potency [3] | outcome [4] | Potency [5] | Potency [6] | Potency [7] | Potency [8] | Potency [9] | Potency [11] | Potency [19] | Potency [12] | Potency [13] | Potency [14] | Potency [15] | Potency [17] | Potency [18]

Nc1ccc(S(=O)(=O)NC(=O)c2ccccc2)cc1
inactive: Potency [1] | Potency [2] | Potency [3] | outcome [4] | Potency [5] | Potency [6] | Potency [7] | Potency [8] | Potency [9] | Potency [10] | Potency [14] | Potency [15] | Potency [16] | Potency [17] | Potency [18]

CCOC(=O)CC(C)O (stereo not given)
inactive: Potency [1] | Potency [2] | Potency [3] | outcome [4] | Potency [5] | Potency [6] | Potency [7] | Potency [8] | Potency [9] | Potency [11] | Potency [19] | Potency [12] | Potency [13] | Potency [14] | Potency [16] | Potency [17] | Potency [18]

Oc1cn2c(n1)Nc1ccc(Cl)c(Cl)c1C2
inactive: activity change, negative = cytotoxicity [1] -5.95% [at 19 µM] | activity, positive = activation [2] -4.99% [at 19 µM] | activity change [3] -1.21% [at 11.8 µM, hits give high values] | activation [4] 1.57% [at 15.8 µM] | activation [5] -4.43% [at 13.5 µM] | activation [6] -0.253% [at 13.6 µM] | activity change, negative = cytotoxicity [7] -1.56% [at 13.5 µM] | activity change, negative = cytotoxicity [8] -5.66% [at 13.5 µM] | activity change, negative = cytotoxicity [9] -7.7% [at 13.5 µM] | activation [10] 2.32% [at 13.5 µM] | activity, negative = inhibition [11] 4.4% [at 12.7 µM] | activation [19] 4.55% [at 15.9 µM] | activity, negative = inhibition [12] -10.4% [at 12.6 µM] | activation [13] -0.629% [at 15.8 µM] | activity change, negative = inhibition [16] 8.99% [at 19 µM] | Potency [20] | activation [17] 1.31% [at 19 µM] | activity change, negative = inhibition [18] -3.31% [at 18.9 µM]

Cc1cn[nH]c1
inactive: Potency [1] | Potency [2] | Potency [3] | outcome [4] | Potency [5] | Potency [6] | Potency [7] | Potency [8] | Potency [9] | Potency [10] | Potency [15] | Potency [16] | Potency [20] | Potency [17] | Potency [18]

CCCCN(C)C
inactive: Potency [1] | Potency [2] | Potency [3] | outcome [4] | Potency [5] | Potency [6] | Potency [7] | Potency [8] | Potency [9] | Potency [10] | Potency [11] | Potency [19] | Potency [14] | Potency [15] | Potency [20] | Potency [17] | Potency [18]

Cc1c(N=C=O)cccc1N=C=O
inactive: Potency [1] | Potency [2] | Potency [3] | outcome [4] | Potency [5] | Potency [6] | Potency [7] | Potency [8] | Potency [9] | Potency [19] | Potency [12] | Potency [13] | Potency [14] | Potency [15] | Potency [16] | Potency [17] | Potency [18]

CC1(C)S[C@@H]2[C@H](NC(=O)C(c3ccccc3)S(=O)(=O)O)C(=O)N2[C@H]1C(=O)O (stereo not given in full)
inactive: Potency [1] | Potency [2] | Potency [3] | outcome [4] | Potency [5] | Potency [6] | Potency [7] | Potency [8] | Potency [9] | Potency [10] | Potency [11] | Potency [19] | Potency [12] | Potency [13] | Potency [14] | Potency [20] | Potency [17] | Potency [18]

Cc1cc(C)c(NC(=O)CN(CC(=O)O)CC(=O)O)c(C)c1Br
inactive: Potency [1] | Potency [2] | Potency [3] | outcome [4] | Potency [5] | Potency [6] | Potency [7] | Potency [8] | Potency [9] | Potency [10] | Potency [11] | Potency [19] | Potency [13] | Potency [15] | Potency [16] | Potency [20] | Potency [18]

OCCSc1ccccc1
inactive: Potency [1] | Potency [2] | Potency [3] | outcome [4] | Potency [5] | Potency [6] | Potency [7] | Potency [8] | Potency [9] | Potency [11] | Potency [19] | Potency [12] | Potency [13] | Potency [14] | Potency [16] | Potency [17] | Potency [18]

NC12CC3CC(CC(C3)C1)C2
inactive: Potency [1] | Potency [2] | Potency [3] | outcome [4] | Potency [5] | Potency [6] | Potency [7] | Potency [8] | Potency [9] | Potency [10] | Potency [14] | Potency [15] | Potency [16] | Potency [20] | Potency [17] | Potency [18]

O=C(NC1CCN(CCc2c[nH]c3ccccc23)CC1)c1ccccc1
inactive: Potency [1] | Potency [2] | Potency [3] | outcome [4] | Potency [5] | Potency [6] | Potency [7] | Potency [8] | Potency [9] | Potency [10] | Potency [12] | Potency [13] | Potency [17]
active: Potency [11] 0.46 µM | Potency [16] 13.3 µM

CCC(O)C(C)(C)C (stereo not given)
inactive: Potency [1] | Potency [2] | Potency [3] | outcome [4] | Potency [5] | Potency [6] | Potency [7] | Potency [8] | Potency [9] | Potency [10] | Potency [11] | Potency [12] | Potency [13] | Potency [14] | Potency [15] | Potency [16] | Potency [17] | Potency [18]
